The campaign covered roughly 53,000 compounds. About 900 (1.7%) showed an effect of 50% or more. The sample as a whole holds a higher share of strong results than the screen did.

This assay relates to Mycobacterium tuberculosis. Description: Cornell - Phenotypic assay to identify agents that inhibit growth of Mycobacterium tuberculosis. Format: functional. On the set-up: scale not given: direction of the effect not stated beside the values. The conditions noted are these: 10 mM as filed; unlikely as a test dose.
Turning to `COc1ccc(C)cc1NC(=O)Nc1cnc(O)nc1O`, the “Percent Effect” value is given as 28.36%.
Then `Cc1cc(N2CCOCC(Cc3ccc4[nH]ccc4c3)C2)ncn1` (stereo not given), with 26.85%; and `c1cc(N2CCCCC2)ccc1-c1noc(CN2CCOCC2)n1`, with 5.485%.
Then `Cc1cccc2nc(CNC(=O)N3CCC(N4CC=CC4)C3)cn12` (stereo not given), with 20.26%; and `Cc1cc2nccc(C3CCN(C(=O)c4ccccc4F)CC3)n2n1`, with 6.226%; and `CN(Cc1cc2cc(F)ccc2[nH]1)C(=O)C1CC(=O)N(C2CC2)C1` (stereo not given), with 52.25%.
Regarding `CCCOc1ccc(Cl)cc1C(=O)N1CCC(n2cncn2)CC1`, the “Percent Effect” value is given as -8.806%.
The result for `CCCS(=O)(=O)N1CCN(c2ccnc(N3CCCCC3)n2)CC1` reads 50.94%; that for `O=C(Cc1ccn[nH]1)N1CCc2cc(Br)sc2C1`, 17.86%.
`CCC(O)CN1CCN(C(=O)c2ccc(Cn3cccc3)cc2)CC1` (stereo not given): the “Percent Effect” value is on record as -35.22%.
Then `O=C(c1ccccn1)N1CCC(Oc2ncccc2Cl)CC1`, with 37.07%.
The result for `Cn1ncc2c(NCCC34CCCN3CCC4)nc(C3CCCC3)nc21` reads 10.87%.
The result for `CC(NC(=O)c1cn(CCC2CCCCC2)nn1)c1cnn(C)c1` (stereo not given) reads -6.193%; that for `CCOCC(O)CN1CCN(C(=O)c2ccsc2)CC1` (stereo not given), 106.2%.
Turning to `Cc1ccc(NC(=O)N2CCN(Cc3ccccn3)CC2)cc1Cl`, the “Percent Effect” value is -19.48%.
Then `COc1cccc(CC(=O)N2CCCC2c2nc(C)c(F)c(O)n2)c1` (stereo not given), with -107.1%; and `CCOC(=O)C(C)NC(=O)CCc1ccc(F)cc1` (stereo not given), with 12.11%.
Then `O=C(c1cc[nH]n1)N1CCOCC2(C1)CN(c1ccccc1)C(=O)CO2` (stereo not given), with 56%.
Then `CCOCC(=O)Nc1ncn(Cc2cccc(Br)c2)n1`, with -12.98%; and `COc1ccc(F)cc1CN(CC(N)=O)C(C)C`, with -0.4736%; and `Cn1cc(CN2CCc3nc4ccccc4c(=O)n3CC2)cn1`, with 52.34%.
As for `CCOc1ccc(NC(C)=O)cc1S(=O)(=O)Nc1nccs1`, the “Percent Effect” value worked out at 7.151%.
Then `CC(=O)Cn1nc(-c2ccccc2F)ccc1=O`, with 6.771%; and `O=C(c1ccoc1)N1CC[C@@H]2O[C@@H](COCc3ccncc3)CC[C@@H]21`, with 17.45%.
As to `CC(C)C(NC(=O)c1ccc(N2CCOCC2)nc1)c1cccs1` (stereo not given), the “Percent Effect” value was 5.892%.
The result for `OC(CN1CCN(CC2CCCCC2)CC1)c1ccccc1` (stereo not given) reads 2.655%; that for `Cc1csc(C(C)(C)NCCOc2ccc(CC#N)cc2)n1`, -14.48%.
Then `Cc1noc(NC(=O)c2ccc(F)cc2)n1`, with 2.649%.
The result for `O=C(CC1CCCC1)N1CCC(c2noc(-c3ccccn3)n2)CC1` reads 12.79%; that for `Cc1ccccc1S(=O)(=O)N[C@@H]1CC[C@@H](N2CCNC(=O)C2)[C@@H]1O`, 54.18%; that for `Cc1onc(-c2ccncc2)c1C(=O)NC1CCCOC1` (stereo not given), 52.15%.
As to `Cn1nc(CNS(=O)(=O)Cc2ccccc2F)c2c1CCCC2`, the “Percent Effect” value turned out to be 24.49%.
Take `CSCC[C@H](NC(C)=O)c1nc(Cc2ccccc2)n[nH]1`: the “Percent Effect” value is listed as -11.93%.
Then `Cc1ncc(CN(C)C)c(C2CCCN2c2ncccn2)n1` (stereo not given), with 3.651%; and `CCn1cnnc1CNC(=O)N1CCC(O)CC1`, with -20.2%.
The result for `CCN1CCCC(CNC(=O)C2(c3cc(C)cc(C)c3)CCC2)C1` (stereo not given) reads -9.012%; that for `CCNC(=O)c1cn2cc(-c3ccccc3Cl)n(CC3CC3)c(=O)c2n1`, 93.59%; that for `Cc1nc2c(c(C)c1CC(=O)Nc1ccnn1C(C)C)c(=O)[nH]n2C`, -6.05%.
The result for `COCCn1ccc2c(C(=O)O)cccc21` reads 17.17%.
On to `Cc1nn(C(C)C)c2cnn(CC(=O)N3CCSCC3)c12`, for which the “Percent Effect” value is given as -7.998%.
The result for `CS(=O)(=O)NC[C@]12COC[C@H]1CN(C(=O)C1CC=CC1)C2` reads -4.911%; that for `Cc1cnn(CC2CN(CC(=O)N(C)Cc3cnn(C)c3)CCO2)c1` (stereo not given), -28.01%; that for `CCc1nc(CNC2CCN(c3ccc(OC)cc3)CC2)cs1`, 27.61%.
Then `Fc1ccc(C(NCc2nnc(C3CC3)o2)C2CCC2)cc1` (stereo not given), with 14.86%.
Regarding `CCS(=O)(=O)N1CCc2c(nc(C3CCCN3)nc2NC)C1.Cl` (stereo not given), the “Percent Effect” value is -16.35%.
The result for `CC1Cc2cc(-c3cncn3CC(=O)NC(C)(C)C)ccc2N1C.Cl` (stereo not given) reads -2.378%; that for `CCN(C)c1ncnc2c1CCN(S(=O)(=O)c1ccccc1)CC2.O=C(O)C(F)(F)F`, 2.965%; that for `Cc1cc(-c2cnc(NCc3ccncc3)nc2C(C)C)on1`, 71.23%.
The result for `COCc1cc(N2CCN(C3CCCCC3)CC2)n2nccc2n1` reads 6.435%; that for `CC1c2ccc(F)cc2CCN1C(=O)c1nc(=O)[nH][nH]1` (stereo not given), 10.03%.

These data come from ChEMBL document CHEMBL3988442, “University of Dundee, Small-Polar-MMV Screening Library” (2021).
